Here are results for nine compounds from PubChem BioAssay (Tox21).

Inconclusive results are not listed. Active and inactive are the calls of the source. Unless noted, the call rests on the fitted dose curve; in most records, active means well fitted curve in the direction sought with a large enough effect in the repeat runs; inconclusive means weak or mixed curves; inactive means no such curve, though single readings can be large; an effect the other way counts as inactive or inconclusive.

The nature of assay [1]: qHTS assay to identify small molecule agonists of the peroxisome proliferator-activated receptor delta (PPARd) signaling pathway - cell viability counter screen (AID 743211). Further: nearly all actives have a fitted effect of over 55% in size. In outline:
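Tox21 library compounds, delivered in DMSO, were incubated 17 h with PPARd-bla HEK293H cells; cytotoxicity was taken from CellTiter-Glo luminescence read 30 min after reagent addition.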
For orientation: In qHTS, concentration-response curves come from the screen itself.

In assay [2] the target is Peroxisome proliferator-activated receptor delta (Homo sapiens) (UniProt Q03181). In words: qHTS assay to identify small molecule agonists of the peroxisome proliferator-activated receptor delta (PPARd) signaling pathway (AID 743212; calls by dose curve). A digest of the protocol: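 Read-out: beta-lactamase FRET fluorescence after 2 h room-temperature incubation with LiveBLAzer B/G substrate. Cells were HEK293H carrying a UAS-bla reporter for PPARd, treated at 37 C with DMSO-dissolved compounds.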

Assay [3] in a line: qHTS assay to identify small molecule antagonists of the peroxisome proliferator-activated receptor delta (PPARd) signaling pathway - cell viability counter screen (AID 743213). Further: nearly all actives have a fitted effect of over 50% in size. In outline:
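PPARd-bla HEK293H cells (3000/well) got compound plus 300 nM L165041 agonist for 17 h at 37 C. Viability in the same wells came from CellTiter-Glo luminescence after 30 min at room temperature.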

Assay [4] has as its target Peroxisome proliferator-activated receptor delta (Homo sapiens) (UniProt Q03181). In words: qHTS assay to identify small molecule antagonists of the peroxisome proliferator-activated receptor delta (PPARd) signaling pathway (AID 743215; active means well fitted inhibition curve with a large enough effect in the signal ratio in the repeat runs, not every such curve was filed as active; the % refers to the signal ratio;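 further: cells stimulated with agonist L165041 at 300 nM final during compound exposure; series mostly up to about 62 µM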). A digest of the protocol: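 Plated HEK293H PPARd-bla cells rested 5 h at 37 C and 5% CO2. Compound, then agonist L165041 at 300 nM final, was added; 17 h at 37 C followed. Substrate loading, 2 h room temperature, fluorescence measured.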

Assay [5] in a line: qHTS assay to identify small molecule agonists of the farnesoid-X-receptor (FXR) signaling pathway - cell viability counter screen (AID 743218). Further: nearly all actives have a fitted effect of over 45% in size. A digest of the protocol: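 Viability of FXR-bla HEK 293T cells is measured by ATP-based CellTiter-Glo luminescence following 16 h compound treatment at 37 C and a prior 2 h room-temperature beta-lactamase substrate step.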
Assay [6] can be described thus: qHTS assay to identify small molecule antagonists of the farnesoid-X-receptor (FXR) signaling pathway - cell viability counter screen (AID 743221; active means well fitted cell-killing curve with a large enough effect in the repeat runs, not every such curve was filed as active; further: nearly all actives have a fitted effect of over 50% in size; further: potency means the concentration at half of the fitted maximal effect). A digest of the protocol:
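Cytotoxicity is taken from ATP luminescence (CellTiter-Glo, 30 min, room temperature) in FXR-bla HEK 293T cells previously incubated 16 h at 37 C with compound and chenodeoxycholic acid at 50 uM final.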

Assay [7] concerns the target Vitamin D3 receptor (Homo sapiens) (UniProt P11473). In words: qHTS assay to identify small molecule agonists of the vitamin D receptor (VDR) signaling pathway (AID 743222; calls by dose curve). A digest of the protocol:
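Fluorescence from cleaved LiveBLAzer B/G FRET substrate served as readout. VDR-bla cells had been treated 16 h at 37C with test compounds in DMSO, following a 4 h settling period, and substrate was loaded for 2 h at RT.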

Assay [8] shares this target. In words: qHTS assay to identify small molecule antagonists of the vitamin D receptor (VDR) signaling pathway (AID 743223; active means well fitted inhibition curve with a large enough effect in the signal ratio in the repeat runs, not every such curve was filed as active; the % refers to the signal ratio). In outline:
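Quantitative HTS in VDR-bla reporter cells stimulated with 1alpha,25-dihydroxyvitamin D3, 3 nM final. Compound exposure 16 h, 37C, 5% CO2. Read-out: beta-lactamase FRET substrate fluorescence, 2 h RT.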

Assay [9] in a line: qHTS assay to identify small molecule agonists of the NFkB signaling pathway - cell viability counter screen (AID 1159515; calls by dose curve; further: series mostly up to about 61 µM; nearly all actives have a fitted effect of over 55% in size). A digest of the protocol:
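Parallel cytotoxicity counter screen in ME-180 cells carrying an NFkB-response-element beta-lactamase reporter, 2,000 cells/well. Compound exposure lasted 5 hr at 37 C, 5% CO2. Cell viability was quantified by CellTiter-Glo luminescence.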

A short description of assay [10]: qHTS assay to identify small molecule agonists of the endoplasmic reticulum stress response signaling pathway (AID 1159516; active means well fitted activation curve with a large enough effect in the signal ratio in the repeat runs, not every such curve was filed as active; the % refers to the signal ratio). In outline:
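Using a HeLa line with an ESRE-driven beta-lactamase gene, agonist activity was measured by FRET substrate fluorescence (460 and 530 nm emission) after cells were treated with compounds for 5 hr at 37 C and 5% CO2.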

A short description of assay [11]: qHTS assay to identify small molecule agonists of the endoplasmic reticulum stress response signaling pathway - cell viability counter screen (AID 1159517; calls by dose curve;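 further: HeLa cells carrying an ER stress response element beta-lactamase reporter; series mostly up to about 61 µM; nearly all actives have a fitted effect of over 50% in size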). A digest of the protocol: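 Steps: seed 1,500 ESRE-bla HeLa cells per well; incubate overnight at 37 C, 5% CO2; add compounds in DMSO for 5 hr; run FRET substrate 2 hr RT; add CellTiter-Glo, wait 30 min, read luminescence.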

Assay [12] is described as follows: qHTS assay to identify small molecule antagonists of the retinoid-related orphan receptor gamma (ROR-gamma) signaling pathway - cell viability counter screen (AID 1159520). Further: nearly all actives have a fitted effect of over 50% in size. A digest of the protocol:
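Tet-on ROR gamma CHO cells were given compounds for 2 hr, then doxycycline hyclate at 1 uM final, and incubated 16 hr at 37 C. Viability was measured as ATP content by CellTiter-Glo luminescence.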

The target in assay [13] is Nuclear receptor ROR-gamma (Homo sapiens) (UniProt P51449). Kind of assay: qHTS assay to identify small molecule antagonists of the retinoid-related orphan receptor gamma (ROR-gamma) signaling pathway (AID 1159521). In outline:
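Inducible-expression reporter assay: doxycycline (1 uM final) switched on RORγ in CHO cells bearing a ROR response element-luciferase construct, with test compounds present from 2 h beforehand. Decreased luminescence after 16 h defined antagonist activity.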

Assay [14] in a line: qHTS assay to identify small molecule agonists of the AP-1 signaling pathway - cell viability counter screen (AID 1159525; calls by dose curve; further: nearly all actives have a fitted effect of over 55% in size). A digest of the protocol: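 Same-well cytotoxicity counter screen of the Tox21 10K library in ME-180 cells. The readout is ATP-dependent luminescence after 5 h compound treatment. Data are normalised to DMSO and tetra n-octyl ammonium bromide controls.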

The nature of assay [15]: qHTS assay to identify small molecule agonists of the AP-1 signaling pathway (AID 1159526; calls by dose curve).
For assay [16], the target named is Bile acid receptor (Homo sapiens) (UniProt Q96RI1). In words: qHTS assay to identify small molecule agonists of the farnesoid-X-receptor (FXR) signaling pathway (AID 743220; active means well fitted activation curve with a large enough effect in the signal ratio in the repeat runs, not every such curve was filed as active; the % refers to the signal ratio). In outline:
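FXR-UAS-bla HEK 293T cells carrying a UAS-driven beta-lactamase reporter were plated for 5 h at 37C/5% CO2, then exposed to DMSO-dissolved Tox21 10K compounds for 16 h at 37C. A LiveBLAzer B/G FRET substrate was loaded for 2 h at room temperature before fluorescence reading.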

Assay [17] can be described thus: qHTS assay to identify small molecule agonists of the vitamin D receptor (VDR) signaling pathway - cell viability counter screen (AID 743224). In outline: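 Compounds were pin-transferred onto VDR-bla cells plated 4 h earlier; following 16 h incubation at 37C, cell viability was quantified by CellTiter-Glo luminescence after 30 min at room temperature.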
Assay [18] in a line: qHTS assay to identify small molecule antagonists of the vitamin D receptor (VDR) signaling pathway - cell viability counter screen (AID 743225). Further: nearly all actives have a fitted effect of over 50% in size. A digest of the protocol:
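Same-well multiplex: following 16 h treatment of HEK 293T cells carrying a UAS-driven beta-lactamase reporter with compound and agonist (3 nM final), and a 2 h FRET substrate step, CellTiter-Glo was added and luminescence read after 30 min.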

The target of assay [19] is Retinoic acid receptor RXR-alpha (Homo sapiens) (UniProt P19793). Kind of assay: qHTS assay to identify small molecule agonists of the RXR signaling pathway (AID 1159527; calls by dose curve; further: nearly all actives have a fitted effect of over 35% in size). A digest of the protocol:
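Compounds in DMSO were added to RXR-alpha-UAS-bla HEK 293T cells kept in 2% charcoal-stripped serum, and incubated 16 hr at 37 C with 5% CO2. Reporter signal came from a 2 hr B/G FRET substrate step.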

Assay [20] has as its target Bile acid receptor (Homo sapiens) (UniProt Q96RI1). In words: qHTS assay to identify small molecule antagonists of the farnesoid-X-receptor (FXR) signaling pathway (AID 743217; active means well fitted inhibition curve with a large enough effect in the signal ratio in the repeat runs, not every such curve was filed as active; the % refers to the signal ratio). A digest of the protocol: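 Screen of the Tox21 10K library in quantitative HTS format using FXR-UAS-bla HEK 293T reporter cells. Agonist chenodeoxycholic acid, 50 uM final, added with compounds; 16 h incubation at 37 °C; beta-lactamase FRET fluorescence measured.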

Chain of Vitamin D3 receptor (Homo sapiens) (P11473 whole entry, looked up): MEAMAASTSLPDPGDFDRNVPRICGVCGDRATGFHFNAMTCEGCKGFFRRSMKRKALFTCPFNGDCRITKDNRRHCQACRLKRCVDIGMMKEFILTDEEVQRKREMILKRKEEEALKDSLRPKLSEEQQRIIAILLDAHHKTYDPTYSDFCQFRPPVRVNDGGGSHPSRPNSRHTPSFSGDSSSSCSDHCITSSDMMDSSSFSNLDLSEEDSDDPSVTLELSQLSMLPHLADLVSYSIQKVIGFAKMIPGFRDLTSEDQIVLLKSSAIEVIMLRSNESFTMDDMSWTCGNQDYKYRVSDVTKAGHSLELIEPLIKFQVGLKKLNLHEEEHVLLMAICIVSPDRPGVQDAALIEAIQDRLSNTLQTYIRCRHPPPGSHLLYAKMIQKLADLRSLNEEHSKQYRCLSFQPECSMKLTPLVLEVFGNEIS
Chain of Bile acid receptor (Homo sapiens) (Q96RI1 whole entry, looked up): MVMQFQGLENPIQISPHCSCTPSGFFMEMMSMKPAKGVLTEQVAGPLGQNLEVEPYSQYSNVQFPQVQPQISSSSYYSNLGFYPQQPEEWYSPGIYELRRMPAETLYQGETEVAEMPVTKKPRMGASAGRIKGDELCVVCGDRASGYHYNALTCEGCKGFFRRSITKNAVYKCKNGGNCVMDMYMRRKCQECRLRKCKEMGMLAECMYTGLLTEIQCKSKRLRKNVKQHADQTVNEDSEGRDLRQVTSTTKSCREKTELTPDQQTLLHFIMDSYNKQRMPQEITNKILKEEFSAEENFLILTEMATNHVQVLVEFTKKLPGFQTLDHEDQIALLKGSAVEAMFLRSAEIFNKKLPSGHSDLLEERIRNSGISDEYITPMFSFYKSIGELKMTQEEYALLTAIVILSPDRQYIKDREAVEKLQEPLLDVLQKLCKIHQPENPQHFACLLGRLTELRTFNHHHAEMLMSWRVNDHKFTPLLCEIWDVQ
Chain of Peroxisome proliferator-activated receptor delta (Homo sapiens) (Q03181 whole entry, looked up): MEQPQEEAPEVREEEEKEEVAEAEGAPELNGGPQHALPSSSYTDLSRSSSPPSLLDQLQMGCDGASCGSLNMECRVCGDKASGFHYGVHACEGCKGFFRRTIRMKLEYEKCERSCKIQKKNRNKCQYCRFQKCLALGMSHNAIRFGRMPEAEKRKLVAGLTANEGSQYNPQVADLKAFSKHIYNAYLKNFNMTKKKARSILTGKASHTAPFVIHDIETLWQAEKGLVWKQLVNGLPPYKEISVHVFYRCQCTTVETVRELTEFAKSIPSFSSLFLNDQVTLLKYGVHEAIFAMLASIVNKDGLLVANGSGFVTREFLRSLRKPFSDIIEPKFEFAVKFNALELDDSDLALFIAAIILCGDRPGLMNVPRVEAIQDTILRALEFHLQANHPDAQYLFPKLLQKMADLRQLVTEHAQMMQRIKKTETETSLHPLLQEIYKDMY
Chain of Retinoic acid receptor RXR-alpha (Homo sapiens) (P19793 whole entry, looked up): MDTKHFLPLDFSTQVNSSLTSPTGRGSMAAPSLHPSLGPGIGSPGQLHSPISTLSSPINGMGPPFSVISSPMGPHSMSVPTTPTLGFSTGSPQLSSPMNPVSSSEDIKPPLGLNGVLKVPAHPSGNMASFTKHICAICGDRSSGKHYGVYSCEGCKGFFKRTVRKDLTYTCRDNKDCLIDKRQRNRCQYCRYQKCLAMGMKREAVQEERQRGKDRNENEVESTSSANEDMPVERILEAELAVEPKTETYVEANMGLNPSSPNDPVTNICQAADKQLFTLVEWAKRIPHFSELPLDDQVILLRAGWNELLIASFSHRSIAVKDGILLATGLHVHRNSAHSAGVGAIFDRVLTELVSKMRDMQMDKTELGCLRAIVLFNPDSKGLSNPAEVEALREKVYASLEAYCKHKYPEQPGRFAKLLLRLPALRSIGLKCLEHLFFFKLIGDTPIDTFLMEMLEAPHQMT

Consider `Cc1cccc(Oc2ccccc2)c1`, for which the Potency result in assay [1], in [3], in assay [5], in assay [6], in [8] and in assay [9] was “inactive” throughout. The Potency result in assay [10], in assay [12], in assay [13], in assay [14] and in assay [15] was “inactive” each time. Besides, the result in [2], in [4], in [7] and in assay [11] was inactive.
On to `O=C(NN1CCCC1)NS(=O)(=O)c1ccc(Cl)cc1`, for which the Potency result in [1], in [3], in assay [5], in assay [6], in [8] and in assay [17] was “inactive” each time. In addition, the Potency result in assay [18], in assay [9], in assay [10], in [12], in assay [13] and in assay [14] was “inactive” throughout. Further, the Potency entry in assay [15] and in assay [19] was “inactive” in each case. Moreover, the compound was called inactive in assay [2], in [4], in [16], in [7] and in assay [11].
With `CC[C@H](C)[C@H](N)C(=O)O`, the Potency result in assay [1], in assay [3], in [5], in assay [6], in assay [17] and in assay [18] was “inactive” each time. The Potency entry in assay [9], in assay [10], in assay [12], in assay [13], in assay [14] and in [15] was “inactive” each time. For the same compound, the Potency entry in assay [19] was “inactive”. For the same compound, the compound was called inactive in assay [7] and in [11].
On to `COC(=O)C(C)=O`, for which the Potency result in assay [1], in [3], in assay [8], in assay [17], in assay [18] and in assay [9] was “inactive” each time. Besides, the Potency result in assay [10], in assay [12], in assay [13], in assay [14], in assay [15] and in assay [19] was “inactive” in each case. Moreover, the compound was called inactive in assay [2], in assay [4], in assay [7] and in assay [11].
Take `FC(F)(F)C(F)(F)C(F)(F)C(F)(F)C(F)(F)C(F)(F)CCI`: the Potency entry in assay [1], in assay [3], in assay [6], in assay [8], in [17] and in assay [18] was “inactive” throughout. Moreover, the Potency result in assay [9], in [10], in assay [12], in assay [13], in assay [14] and in assay [15] was “inactive” each time. The compound was classed as inactive in assay [2], in assay [20], in assay [16], in [7] and in assay [11].
In the case of `CC(=O)/C(C)=C/C1C(C)=CCCC1(C)C` (stereo not drawn), the Potency entry in assay [1], in [3], in assay [6], in assay [17], in assay [18] and in assay [9] was “inactive” each time. Further, the Potency result in [10], in assay [12], in assay [13], in assay [14] and in assay [15] was “inactive” in each case. For the same compound, the result in assay [2], in assay [4] and in [11] was inactive.
As for `CCCCOC(=O)/C=C\C(=O)OCCCC`, the Potency entry in assay [1], in assay [3], in assay [8], in [17], in assay [18] and in assay [9] was “inactive” each time. Further, the Potency result in assay [10], in [12], in assay [13], in [14], in [15] and in assay [19] was “inactive” throughout. Besides, the compound was called inactive in assay [16], in [7] and in assay [11].
With `CCCc1ccccc1`, the Potency result in [1], in assay [3], in assay [5], in assay [17], in assay [18] and in [9] was “inactive” in each case. Moreover, the Potency result in assay [10], in [12], in assay [13], in assay [14] and in assay [15] was “inactive” each time. Also, the result in assay [2], in [4], in [7] and in [11] was inactive.
Regarding `OCC1CC2CC1C1CCC(CO)C21` (stereo not drawn), the Potency entry in assay [1], in assay [3], in assay [8], in assay [17], in assay [18] and in [9] was “inactive” in each case. Besides, the Potency result in assay [10], in assay [12], in assay [13], in [14] and in assay [15] was “inactive” throughout. The compound was classed as inactive in assay [2], in [4], in assay [16], in assay [7] and in [11]. Also, in assay [6], the Potency is 24.5 µM (active).
